# According to PubChem BioAssay (NCI):
# About 83,000 compounds went through this panel and 20% of them were active in at least one assay; those are over-represented in the sample as a whole.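 In brief: 96-well plates, 48 h treatment, single concentration, percent growth endpoint.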 A number with no mark means an inactive call. Activity calls are given as the source filed them. Rule for the calls: active = growth percent below 10; inactive = the rest.
# Experiments:
# Experiment in all cases: NCI-60 one-dose screen, 48 h (100 = growth as untreated, 0 = no growth, -100 = all killed)
# Conditions in all cases: 10 µM unless noted
# NCI-H23 lung = test system: NCI-H23 lung
# NCI-H226 lung = test system: NCI-H226 lung
# NCI-H322M lung = test system: NCI-H322M lung
# HOP-62 NSCLC = test system: HOP-62 NSCLC
# NCI-H460 lung = test system: NCI-H460 lung
# HOP-92 NSCLC = test system: HOP-92 NSCLC
# NCI-H522 lung = test system: NCI-H522 lung
# A549/ATCC NSCLC = test system: A549/ATCC NSCLC
# 786-0 renal = test system: 786-0 renal
# COLO 205 colon = test system: COLO 205 colon
SMILES,growth (NCI-H23 lung),growth (NCI-H226 lung),growth (NCI-H322M lung),growth (HOP-62 NSCLC),growth (NCI-H460 lung),growth (HOP-92 NSCLC),growth (NCI-H522 lung),growth (A549/ATCC NSCLC),growth (786-0 renal),growth (COLO 205 colon)
O=C(c1ccc(O)cc1)[C@@H]1[C@@H]2CCCN2[C@@]2(C(=O)N(C(=O)c3ccc(F)cc3)c3ccccc32)[C@H]1c1ccc(F)cc1,98.5%,94.3%,98.6%,97.4%,99.6%,67%,93.7%,96.6%,100%,105%
NS(=O)(=O)c1ccc(Nc2nc(N/N=C/c3ccc([N+](=O)[O-])cc3)nc(Nc3ccccc3)n2)cc1,12.2%,59.6%,39.5%,9.49% (active),1.55% (active),49.1%,48.3%,96.9%,10.4%,23.1%
Cc1ccc(NC(=O)c2ccc(CN3CCN(C)CC3)c(I)c2)cc1Oc1ccc(-c2[nH]nc3ncnc(N)c23)cc1,87.9%,91.8%,89.8%,105%,90.4%,83.4%,46.6%,66.1%,-74.7% (active),53%
Oc1ccccc1/C=N/Nc1nc(N/N=C/c2ccccc2O)nc(N2CCOCC2)n1,41.5%,23.3%,44.5%,25.7%,32.5%,-12.8% (active),,13%,30.3%,48%
Cc1cn(-c2cc(NC(=O)c3cncc(C#Cc4cnc5ccc(OCCCS(C)(=O)=O)nn45)c3)cc(C(F)(F)F)c2)cn1,-5.32% (active),4.42% (active),24.4%,25.5%,18.6%,-34.5% (active),,48%,12.4%,-30.3% (active)
O=C1[C@H]2Cc3c([nH]c4ccccc34)[C@@H](c3c(Cl)cccc3Cl)N2C(=O)CN1C1CCN(Cc2ccccc2)CC1,104%,103%,101%,90.7%,8% (active),83.8%,,94.2%,-58.2% (active),101%
O=C(N/N=C\c1ccc(Cl)cc1)c1ccc2nc(-c3ccc(Br)cc3)[nH]c2c1,-36% (active),9.5% (active),41.3%,-42.5% (active),-76.4% (active),-3.66% (active),10.5%,-51.7% (active),-73.7% (active),-33.4% (active)
CCOC(=O)c1c(NC(=O)c2cccc(C(F)(F)F)c2)sc2c(CN3CCN(C)CC3)c(O)ccc12,53.4%,83.8%,8.01% (active),38.8%,-64.4% (active),30.7%,,32%,-83.6% (active),-55.1% (active)
Oc1ccc(CSc2nnc(-c3ccc(Oc4ccccc4)cc3)o2)c2cccnc12,31.3%,71.8%,36.7%,9.54% (active),3.07% (active),33.7%,40.1%,9.22% (active),-11.5% (active),78.2%
NC(=O)C(=Cc1ccc(Cl)cc1)C(N)=O,74.5%,65.3%,79.6%,95.9%,89%,34.8%,46.5%,74.5%,70.7%,81.3%
C=CCn1c(SCC(=O)Nc2cccc(C(=O)/C=C/c3ccc(Cl)cc3)c2)nc2ccccc2c1=O,92.3%,102%,95.6%,113%,95.4%,88.7%,,85.7%,98.2%,112%
COc1cc2c3c(n(CCCNCC4CC4)c(=O)c2cc1OC)-c1cc2c(cc1C3=O)OCO2,-52.6% (active),61.9%,66.9%,-85.8% (active),-58.7% (active),90.8%,,-85.1% (active),-98.2% (active),38%
O=S(=O)(Nc1cc(Cl)cc(Cl)c1)c1ccc(-c2cnc(C3CC3)o2)cc1,42.9%,43.4%,49.9%,43.1%,18.7%,64.6%,,43.1%,50.3%,14.2%
COc1ccc(Oc2ccc(C3CC(c4cc(OC)c(OC)c(OC)c4)=NN3C(C)=O)cc2)cc1 (stereo not given),24.1%,17.1%,46.9%,48.1%,23.8%,12.2%,,24.8%,29.2%,11.1%
Oc1ccc(CSc2nnc(-c3cnccn3)n2-c2ccccc2)c2cccnc12,26.9%,30%,31.2%,22.1%,10.4%,-3.39% (active),,29.5%,35.1%,103%
O=C1c2c(O)cc(O)cc2O[C@@H](c2ccc(O)cc2)[C@@H]1c1c(O)cc(O)c2c(=O)cc(-c3ccc(O)c(O)c3)oc12,92%,76.6%,97%,96.3%,112%,104%,97.4%,106%,100%,114%
CCN1C(=O)N(CC)C2SC(N/N=C/c3ccc(F)cc3)=NC21 (stereo not given),29.6%,48.1%,55.2%,33%,4.72% (active),-0.0922% (active),-32.8% (active),26.4%,30.3%,-49.1% (active)
N#C/C(=C\c1ccc(Cl)cc1Cl)C(N)=O,104%,109%,100%,101%,106%,122%,,109%,101%,117%
Cn1c2ccc(Br)cc2c2c3c(c4c5cc(F)ccc5oc4c21)C(=O)N(O)C3=O,77.2%,90.8%,103%,47.1%,45.9%,82.5%,,98.4%,97.6%,93.7%
COc1ccc(NC(=O)[C@H](C)N)cc1C(=O)Nc1cccc(-c2cc(=O)c3c(OC)c(OC)c(OC)cc3o2)c1,64.4%,67.2%,67.7%,67.3%,52.4%,-4.58% (active),82%,76.5%,63.5%,69.6%
C=CCn1c(SCC(=O)Nc2cccc(C(=O)/C=C/c3ccc(C)cc3)c2)nc2ccccc2c1=O,81.3%,92.6%,92.1%,113%,94.8%,103%,,82.3%,98.9%,109%
O=C1CSC(=O)N1Cc1cc2ccccc2nc1Cl,99.7%,102%,108%,101%,106%,94.5%,94.3%,99.6%,100%,109%
CC(=O)NC(C)(C)C(=O)N[C@@H](C)C(=O)NC(C)(C)C(=O)N[C@@H](C)C(=O)NC(C)(C)C(=O)N[C@@H](C)C(=O)N[C@@H](CCC(N)=O)C(=O)NC(C)(C)C(=O)N[C@H](C(=O)NC(C)(C)C(=O)NCC(=O)N[C@@H](CC(C)C)C(=O)NC(C)(C)C(=O)N1CCC[C@H]1C(=O)N[C@H](C(=O)NC(C)(C)C(=O)NC(C)(C)C(=O)N[C@@H](CCC(N)=O)C(=O)N[C@@H](CCC(N)=O)C(=O)N[C@H](CO)CC1CCCCC1)C(C)C)C(C)C,21.6% [5 µM],35% [5 µM],94.2% [5 µM],46.3% [5 µM],45.1% [5 µM],-13.3% [5 µM] (active),6.15% [5 µM] (active),48.1% [5 µM],78.6% [5 µM],-12% [5 µM] (active)
COc1ccc(NC(=O)Cn2cc(CN3C(=O)c4ccc([N+](=O)[O-])cc4C3=O)nn2)cc1,99.7%,96.4%,106%,107%,,85.6%,99.9%,102%,107%,122%
Oc1ccc(CSc2nnc(-c3ccc(Br)cc3)n2-c2ccccc2)c2cccnc12,38.2%,44.7%,52.4%,16.1%,,31.9%,28.5%,26.3%,43.2%,99.6%
Cc1cc(=O)n2nc(-c3cn(C)c4ccc(Cl)cc34)sc2n1,92.1%,67.3%,97.2%,85.7%,,80.1%,89.2%,96.7%,102%,93.7%
